Laboratory results taken from PubChem BioAssay (NCI).
Where “and” joins values, the source holds several entries; their conditions need not be identical. Equal values may be shown once. About 83,000 compounds went through this panel and 20% of them were active in at least one assay; those are over-represented in the sample as a whole.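 Interpretation: 100, growth as untreated; towards 0, rising growth inhibition; 0, no net growth; 0 to -100, cell death. Compounds scoring below 10 were considered active.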 Calls of active or inactive are those of the source.

test system: MDA-MB-468 breast; assay: NCI-60 one-dose screen, 48 h (100 = growth as untreated, 0 = no growth, -100 = all killed); details: 10 µM unless noted

| SMILES | growth |
| --- | --- |
| O=C(O)c1cc2ccccc2s1 | 112% (inactive) |
| Cn1cc(-c2cc3ncnc(Nc4ccc(CC(=O)Nc5cc(C(C)(C)C)nn5C)cc4)c3s2)cn1 | 33.8% (inactive) |
| CCSc1nc(NC)c2cc(-c3ccc(C(F)(F)F)cc3)ccc2n1 | 110% (inactive) |
| COc1cnc2c(c1)C(=O)c1c-2n(CCCN2CCNCC2)c(=O)c2cc(Cl)ccc12 | 65.8% (inactive) |
| COc1cc(/C=C/C(=O)/C=C/c2cc3ccc(Cl)cc3n(Cc3ccccc3)c2=O)ccc1O | -42.8% (active) |
| CCCn1cnc2c(c1=N)C(c1ccc(Cl)cc1)c1sc3c(CC)cccc3c1O2 (stereo unspecified) | 5.23% (active) |
| O=c1[nH][nH]c(-c2ccc(F)cc2)c1-c1nc2ccccc2s1 | 100% (inactive) |
| COc1cc(CSc2nc3ccc(C)cc3c(=O)n2-c2ccccc2)cc(OC)c1OC | -8.37% (active) |
| CC1=C(O)C(=O)C(C(C#N)(C#N)C(C#N)C#N)C1 (stereo unspecified) | 102% (inactive) |
| C[C@@H]1CC[C@H]2[C@@H](C)C(O)O[C@@H]3O[C@]4(C)CC[C@@H]1[C@]32OO4 (stereo partly specified) | 27.7% (inactive) |
| COc1ccc2c(c1)C(=O)CC(c1ccccc1OC)O2 (stereo unspecified) | 92.2% (inactive) |
| O=C(/C=C/c1ccc([N+](=O)[O-])o1)NNC(=O)c1cc2ccccc2cc1O | 6.09% (active) |
| C[C@@H]1OCC2(CCN(c3cnc(C(=O)Nc4cc(F)cc5cccnc45)cn3)CC2)[C@@H]1N | 1.07% (active) |
| O=C1CCc2ccccc2N1 | 98.8% (inactive) |
| CCSCC1CC(O)(c2ccccc2)C(c2ccccc2)C(c2ccc(F)cc2)O1 (stereo unspecified) | -18% (active) |
| CNC(=O)c1cc(Oc2ccc3nc(NC(=O)c4cc(C)cc(C)c4)sc3c2)ccn1 | 50.2% (inactive) |
| COc1ccc(NC2=CC(=O)C(C)=C(C)C2=O)cc1 | 57% (inactive) |
| O=C(Nc1nc2ccc(C(=O)N3CCN(c4ccc(Cl)c(Cl)c4)CC3)cc2s1)c1ccc(NCCc2ccccc2)c([N+](=O)[O-])c1 | 88.6% (inactive) |

| SMILES | growth |
| --- | --- |
| NC(N)=NS(=O)(=O)c1ccc(NC2=C(I)C(=O)c3ncccc3C2=O)cc1 | 94.1% (inactive) |
| O=C(/C=C/c1cccc([N+](=O)[O-])c1)c1ccc(Nc2nc(N3CCCCC3)nc(N3CCCCC3)n2)cc1 | 121% (inactive) |
| CCOC(=O)c1cc(C(=O)c2cc(OC)c(OC)c(OC)c2)n2ccc(-c3cc[n+](CC(=O)c4cc(OC)c(OC)c(OC)c4)cc3)cc12 | 43.2% (inactive) |
| CCCCCCOc1ccc(/C=N/NC(N)=S)cc1 | 66.9% (inactive) |
| CCN(CC)CC#CCOC(=O)[C@]1(C)CCC[C@@]2(C)[C@H]1CC(C=O)=C1C=C(C(C)C)CC[C@@H]12 | 41.5% (inactive) |
| CC(CN(C)C)CN1c2ccccc2Sc2ccccc21 (stereo unspecified) | 40.2% (inactive) and 73.1% (inactive) and 64% (inactive) |
| Cc1c(C(=O)N[C@H](CO)Cc2ccccc2)[nH]c2ccc(Cl)cc2c1=O | 95.5% (inactive) |
| Nc1ccc(/C=N/Nc2ccnc3c(O)cccc23)c2cccnc12 | 73.6% (inactive) |
| C=C1C(=O)O[C@H]2[C@H]1CC/C(COC(=O)CCSCCC(=O)OC/C1=C/CC[C@@]3(C)O[C@H]3[C@H]3OC(=O)C(=C)[C@@H]3CC1)=C\CC[C@@]1(C)O[C@@H]21 | -23.6% (active) |
| COc1cccc(-c2nn(-c3ccccc3)cc2-c2ccnc(-c3cccnc3)c2)c1 | 80.4% (inactive) |
| CC[C@@H](C(=O)[C@H](C)[C@H](O)[C@@H](C)[C@H]1O[C@H]([C@@H](CC)C(=O)N(CC)CC)CC[C@H]1C)C1O[C@]2(C=C[C@@H](O)[C@]3(CC[C@@](C)([C@H]4CC[C@](O)(CC)[C@H](C)O4)O3)O2)[C@H](C)C[C@@H]1C (stereo partly specified) | -18.3% (active) |
| C=C1C(=O)C2CCC1C2 (stereo unspecified) | 110% (inactive) |
| CCN(CC)CCCC(C)Nc1c2ccc(Cl)cc2nc2ccc(OC)cc12 (stereo unspecified) | -63.3% (active) |
| Cc1cccc(-c2nc(C(C)C)sc2-c2ccnc(NCCCNS(=O)(=O)c3ccc(Cl)cc3)c2)c1 | 55.2% (inactive) |
| CCN(CC)CCCCCCCNc1c2ccc(Cl)cc2nc2ccc(OC)cc12 | -86.6% (active) |
| CCOC(=O)c1ccc2[nH]c(-c3ccccc3)cc(=O)c2c1 | 105% (inactive) |
| COc1ccc(/C=C(\C#N)C(=O)N2c3ccccc3Sc3ccc(SC)cc32)cc1F | 72.3% (inactive) |
| CC(=O)c1c(C)nc2ccccc2c1/C=C/c1ccc(F)cc1 | 46.1% (inactive) |
